High-throughput results: PubChem BioAssay, several laboratories
Compounds with a hit are over-represented: about 1.1% of the library has one in this group of screens.
Granule exo inh – LAMP-1 surface exposure blockers, TALL-104 cells – cell-based, flow cytometry, MLPCN library, primary screen; TALL-104 LAMP-1 surface exposure; cells stimulated with thapsigargin and PMA; AID 651702, 2012; inhibition, % at 10 µM; hit rate 0.66% among 360,000;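 active = inhibition above about 55%, limit read from the data; inconclusive = no clear call, values can overlap the other calls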
VLA-4 inh – inhibition in human VLA-4 binding assay, primary screen, VLA-4 allosteric modulator project, MLPCN library, flow cytometry, VLA-4 expressing cells. hit rate 0.2% among 330,000. AID 2557, 2010. Integrin alpha-4 (Homo sapiens), P13612. ligand binding flow cytometry. inhibition, % (about 7 µM as worked out from the volumes in the protocol); in the data active = inhibition above about 50%
CaV13 FRET inh – Primary screen for inhibitors of IQ motif and Ca2+-dependent inactivation inhibitor domain binding in CACNA1D, Förster resonance energy transfer in living cells, …; AID 743397; hit rate 0.098% among 340,000; HEK cells, CFP/YFP FRET ICDI-IQ, plate reader, 10 min; percent FRET-ratio fall versus neutral wells; inhibition, % at 12.3 µM;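 active = mean replicate inhibition of at least 30% and at least 1% of replicates passing that level; inconclusive = only one of the two criteria is met; inactive = neither criterion is met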
ABCB6 inh MLPCN – ABCB6 transporter inhibitors, primary screen, K562-ABCB6 cells, flow cytometry, MLPCN library. ATP-binding cassette sub-family B member 6 (Homo sapiens), Q9NP58. K562-ABCB6 porphyrin accumulation, 1 h; hits give low values. fluorescence ratio to DMSO, % at 10 µM. hit rate 0.19% among 360,000. AID 602162, 2011;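 active = fluorescence ratio to DMSO below 75%, the collection mean minus 3 SD; inconclusive = too few cells collected in the well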;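 note: signal is porphyrin accumulated inside mitochondria; lower ratio means ABCB6 inhibition with less porphyrin fluorescence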
Target sequence (Q9NP58 whole entry, looked up): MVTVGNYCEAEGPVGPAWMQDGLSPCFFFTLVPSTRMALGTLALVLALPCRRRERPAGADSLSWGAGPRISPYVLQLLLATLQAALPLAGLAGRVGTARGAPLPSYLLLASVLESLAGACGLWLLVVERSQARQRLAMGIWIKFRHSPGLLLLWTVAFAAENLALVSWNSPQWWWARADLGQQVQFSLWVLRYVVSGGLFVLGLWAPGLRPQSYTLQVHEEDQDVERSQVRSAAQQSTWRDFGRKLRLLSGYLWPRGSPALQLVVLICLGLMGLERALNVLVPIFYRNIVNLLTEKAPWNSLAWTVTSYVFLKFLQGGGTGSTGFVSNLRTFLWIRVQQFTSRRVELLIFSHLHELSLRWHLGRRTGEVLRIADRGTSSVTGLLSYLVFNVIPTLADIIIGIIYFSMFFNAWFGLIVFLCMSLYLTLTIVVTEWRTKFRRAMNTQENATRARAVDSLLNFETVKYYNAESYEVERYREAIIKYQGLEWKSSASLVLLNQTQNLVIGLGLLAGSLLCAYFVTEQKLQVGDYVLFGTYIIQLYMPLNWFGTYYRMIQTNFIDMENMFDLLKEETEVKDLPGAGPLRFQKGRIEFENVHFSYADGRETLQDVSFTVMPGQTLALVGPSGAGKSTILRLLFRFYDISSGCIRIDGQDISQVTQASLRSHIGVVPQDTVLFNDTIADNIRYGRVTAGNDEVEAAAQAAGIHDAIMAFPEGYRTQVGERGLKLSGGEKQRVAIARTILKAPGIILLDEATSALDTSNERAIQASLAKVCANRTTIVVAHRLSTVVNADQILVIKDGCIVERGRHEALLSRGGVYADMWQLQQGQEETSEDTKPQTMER
ABCB6 blocker 1 – ABCB6 transporter inhibitors, confirmation, K562-ABCB6 cells, flow cytometry, cherry pick 1 | shares compounds with ABCB6 inh MLPCN | K562-ABCB6 porphyrin accumulation, 1 h; hits give low values | ratio response (% of DMSO), % at 10 µM | 700 tested, under 10 active;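 active = repeat-averaged ratio response below 75% of DMSO, the collection mean minus 3 SD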;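 note: median porphyrin fluorescence at 575 nm with 488 nm excitation from mitochondria; lower ratio means less porphyrin signal so ABCB6 inhibition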
Numbers stand for hits; - = inactive; ? = inconclusive; . = no result given.

SMILES	Granule exo inh	VLA-4 inh	CaV13 FRET inh	ABCB6 inh MLPCN	ABCB6 blocker 1
CCc1ccc(CNc2ccc3c(c2)ncn3C(C)(C)C)cc1	-	-	-	-	.
Cc1cc(C(=O)CSc2nc(N)cc(=O)[nH]2)c(C)n1CC1CCCO1 (stereo not given)	-	-	-	-	.
COc1cccc(CN(CC(=O)NCC2CCCO2)C(=O)CCC(=O)Nc2cc(C)on2)c1 (stereo not given)	-	-	-	73	-
COc1ccc(NC(=O)C2(C)Cc3c(-c4ccc(C(N)=O)cc4)ccnc3O2)cn1 (stereo not given)	-	.	-	-	-
COC(=O)C1=C(C)N(Cc2ccccc2C(F)(F)F)C(=NCc2ccc3c(c2)OCO3)NC1CCc1ccccc1 (stereo not given)	.	.	-	.	.
COc1ccc(Nc2nc(-c3cccc(OC)c3O)nc3ccccc23)cc1	-	-	-	-	.
CSCCC(NC(=O)c1ccco1)C(=O)NNC(=O)c1n[nH]c(=O)c2ccccc12 (stereo not given)	-	-	-	-	.
CCOc1ccccc1NC(=O)c1sc2ncn(CC(=O)N3CCOCC3)c(=O)c2c1C	-	-	-	-	.
O=C(NCc1n[nH]c(=S)n1-c1cccc(Cl)c1)c1ccc(S(=O)(=O)N2CCCC2)cc1	-	-	-	33	-
CC1(C)CC(NC(=O)c2ccccc2)CC(C)(C)N1	-	-	-	-	.
CC(=O)c1oc2ccccc2c1NC(=O)CN1CCCCC1	-	-	-	-	.
CC(=O)Nc1ccc(NC(=O)CSC2=NS(=O)(=O)c3cc(Cl)ccc3N2)cc1	-	-	-	56.0	-
COCCNC(=O)c1ccc2c(c1)CCN2S(C)(=O)=O	-	-	-	-	.
Cc1ccccc1S(=O)(=O)NC(=O)C1(C)CCN1C(=O)CCc1ccc(Cl)cc1Cl (stereo not given)	-	.	-	-	-
Cc1ccc(C(=O)N2CCCCC2)cc1NC1=C(Cl)C(=O)N(Cc2ccccc2)C1=O	-	-	-	-	.
Cc1cccc(NC(=O)C2CCN(S(=O)(=O)c3c(C)noc3/C=C/c3ccco3)CC2)n1	-	-	-	51	-
CC(=O)Nc1cccc(-c2ccnc3c2CC(C)(C(=O)Nc2ccc4c(c2)OCO4)O3)c1 (stereo not given)	-	.	-	-	-
CCCCCN(C(=O)CCC(=O)OCC(=O)c1ccc(CCC)cc1)c1c(N)n(CCCC)c(=O)[nH]c1=O	-	-	-	73.0	-
Cc1occc1C(=O)N(C)CC1CCCN(CCc2ccc(Cl)cc2)C1 (stereo not given)	-	.	-	-	.
O=C(O)COCC(=O)N1CCCN(c2nccc(C(F)(F)F)n2)CC1	-	-	.	50	-
COc1ncnc(-c2ccccc2)c1-c1ccccc1	-	-	-	-	.
O=[N+]([O-])c1ccc(OCCn2cncn2)cc1	-	-	-	63	-
Cc1ccccc1N(Cc1ccccc1F)S(C)(=O)=O	-	-	-	63	-
O=C1CC[C@@H](O)CCN1CC[C@H](Sc1ccc(Br)cc1)c1ccccc1	-	-	-	-	.
CCCCCN(C(=O)CCC(=O)OC(C)C(=O)c1ccc(CC)cc1)c1c(N)n(CCCC)c(=O)[nH]c1=O (stereo not given)	-	.	-	-	-
SMILES	Granule exo inh	VLA-4 inh	CaV13 FRET inh	ABCB6 inh MLPCN	ABCB6 blocker 1
Clc1cc(Sc2ccc(Br)cc2)nnc1-c1ccccc1	-	-	-	74.0	-
CCN(CC)CCNc1nc2c(c(=O)n(C)c(=O)n2C)n1C/C=C(/C)Cl	-	-	.	73.0	-
COC(=O)C1=C(COc2ccccc2)NC(=O)NC1c1ccc2ccccc2c1 (stereo not given)	.	-	-	.	.
Cn1c(=O)c(NCCO)c2c3c(cccc31)C(=O)c1ccccc1-2	-	-	.	-	.
COC(=O)C(NC(=O)CCC(=O)N[C@@H](C(=O)OC)c1ccccc1)c1ccccc1 (stereo not given in full)	-	-	-	-	.
CCCN1CCC(N(CCc2ccccc2)Cc2ccccc2)CC1	-	-	-	-	.
COc1ccccc1CNC(=O)COC(=O)COc1ccccc1F	-	-	-	74	-
C=CCn1c(-c2ccccc2)c[nH]c1=S	-	-	-	-	.
COc1cc(-c2nnc(CSc3nnc(Nc4ccc(C(C)C)cc4)s3)o2)cc(OC)c1OC	-	-	-	74.0	-
NC(=O)C1CCCN(C(=O)c2ccc(Cl)c(S(=O)(=O)N3CCc4ccccc43)c2)C1 (stereo not given)	-	.	-	-	.
CC(=O)Nc1ccc(-c2ccnc3c2CC(C)(C(=O)Nc2cccc(Oc4ccccc4)c2)O3)cc1 (stereo not given)	-	.	-	-	-
Cc1ccc(NC(=O)c2sc3ncn(CC(=O)N4CCOCC4)c(=O)c3c2C)c(Br)c1	-	-	-	-	-
COc1ccc(-c2cc(C(=O)Nc3c(C)nn(Cc4ccccc4)c3C)no2)cc1	-	-	-	51.0	-
CCCCCCCCN1C(=O)[C@@H](CC(=O)NCCCN2CCCC2=O)C[C@@]2(C(=O)OC)C1=C[C@H](C1CCCC1)O[C@@H]2C	.	.	-	.	.
CCOc1ccc(CN2CCCC(CO)(Cc3ccccc3F)C2)cc1 (stereo not given)	-	-	-	-	.
Cc1ccc(F)c(S(=O)(=O)NC(=O)C2(C)CCN2C(=O)Cc2ccccc2Cl)c1 (stereo not given)	-	.	-	-	-
Cc1ccc(O)c(NC2=C(Cl)C(=O)N(Cc3ccccc3)C2=O)c1	-	.	-	74	-
Cc1ccc2[nH]c(=O)c(CN(Cc3cccs3)Cc3nnnn3Cc3ccccc3)cc2c1	-	-	-	40	-
COc1cc(NC(=O)c2sc3ncn(CC(=O)N4CCCCC4C)c(=O)c3c2C)cc(OC)c1OC (stereo not given)	-	.	-	-	-
CCCCN(C(=O)CCC(=O)OCC(=O)NCc1ccccc1)c1c(N)n(CCC)c(=O)[nH]c1=O	-	-	-	-	-
CC1(C(=O)NS(=O)(=O)c2ccc(C#N)cc2)CCN1C(=O)Cc1cc(F)ccc1F (stereo not given)	-	.	-	-	-
Cc1ccc(F)c(S(=O)(=O)NC(=O)C2(C)CCN2C(=O)Cc2cc(F)ccc2F)c1 (stereo not given)	-	.	-	-	-
O=C(NCCCN=C1NS(=O)(=O)c2ccccc21)c1ccc(F)cc1	-	-	-	-	.
